# Laboratory results: PubChem BioAssay AID720553 (National Center for Advancing Translational Sciences (NCATS), 2013)
# About 3,300 (0.97%) of roughly 340,000 compounds were called active. This is one part of a sample in which actives are shown more often than they occur.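 How the source made its calls: active means maximum activity change below -70%; inconclusive means maximum activity change from -70% to -50%; inactive means maximum activity change above -50%.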
# Tested on: Potassium voltage-gated channel subfamily H member 2, brain isoform KCNH2 3.1 (human)
# Test: qHTS for Inhibitors of KCHN2 3.1: Mutant qHTS
# Details: U2OS KCNH2 3.1, thallium flux FluxOr; active compounds read low
# In short: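 Channel expression came from 3.1 mutant virus (1.77 x 10^8 /mL) applied to suspended U2OS cells for 4 h. Flux was tracked with FluxOr dye plus Red40 quencher, and kinetic rate constants normalized to controls.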
# On the % scale 0 is the no-effect control and ±100 the full control effect.
row,SMILES,activity change
1,C[C@H]1CN([C@@H](C)CO)C(=O)c2cc(C3=CCCCC3)cnc2O[C@@H]1CN(C)C(=O)Cc1ccccc1,-6.94% (inactive)
2,CC1=C(C(=O)OC2CCCCC2)C(c2ccccc2F)NC(=O)N1 (centres undefined),8.03% (inactive)
3,C[N+]1(CC(O)COc2ccccc2)CCN(C(=O)c2ccc([N+](=O)[O-])cc2)CC1 (centres undefined),-11.2% (inactive)
4,CCCCCCNC(=O)O[C@H]1CN(C(=O)OC(C)C)N(C(=O)OC(C)C)[C@@H]2CN(S(=O)(=O)c3ccc(C)cc3)C[C@]12O,0.662% (inactive)
5,COC(=O)[C@@H](Cc1ccccc1)NC(=O)NCCc1ccccc1,-9.89% (inactive)
6,CN(C)C(CNC(=O)c1cc(Br)c(Br)s1)c1ccco1 (centres undefined),-1.59% (inactive)
7,COc1ccc(Nc2ccc3ccccc3c2)cc1,-0.36% (inactive)
8,O=[N+]([O-])c1ccc(C(S(=O)(=O)Cc2ccccc2)S(=O)(=O)Cc2ccccc2)cc1,-21.9% (inactive)
9,COC(=O)[C@H](Cc1ccccc1)NC(=O)[C@@H]1C[C@H]1[C@@H](NC(=O)OCc1ccccc1)c1ccccc1,-95.1% (active)
10,C#CCN(C[C@H]1[C@H](OC(=O)NC2CCCC2)[C@H](OC(=O)NC2CCCC2)C[C@H]2C(=O)N(c3ccccc3)C(=O)[C@@H]12)S(=O)(=O)c1ccc(C)cc1,-1.45% (inactive)
11,Cc1ccc2nc(N(CCN(C)C)C(=O)C3=COCCO3)sc2c1,-3.64% (inactive)
12,O=C(OCc1cn([C@H]2C[C@H](c3ccccc3)N(C(=O)c3cccs3)C[C@@H]2O)nn1)c1ccccc1,-26.8% (inactive)
13,CCOc1ccc(C2c3[nH]c4ccccc4c3CCN2Cc2cn(CC)nc2C)cc1 (centres undefined),-7.11% (inactive)
14,COc1cccc(NC(=O)CN(C)C(C)C(=O)Nc2ccc(C#N)cc2)c1 (centres undefined),3.52% (inactive)
15,CC(=O)c1ccc(OCC(=O)N(C)C2CCS(=O)(=O)C2)cc1 (centres undefined),-6.59% (inactive)
16,O=C(CCc1ccccc1)Nc1ccnn1C1CCN(Cc2ccc(OCCO)cc2)CC1,-97.2% (active)
17,Cc1nc2nc[nH]n2c(=O)c1C/C=C/c1ccccc1,-5.87% (inactive)
18,O=C(Nc1ccc2c(c1)[C@@H]1C[C@@H](CC(=O)N3CCCCC3)O[C@@H](CO)[C@@H]1O2)NC1CCCCC1,7.85% (inactive)
19,O=C(CC(CC(=O)c1ccccc1)c1ccco1)c1ccccc1,-1.01% (inactive)
20,Cc1sc2nc(-c3ccccc3F)oc(=O)c2c1C,9.16% (inactive)
21,COc1cccc(C(=O)N2CCCC(CCC(=O)NCc3ccc(F)c(F)c3)C2)c1 (centres undefined),-33.7% (inactive)
22,CCc1cc(C(N)=O)c(NC(=O)c2ccc(OC)cc2)s1,3.81% (inactive)
23,C=CCNC(=O)COC(=O)c1ccccc1C(=O)N(C)C1CCCCC1,-110% (active)

row,SMILES,activity change
1,Cc1cccnc1NC(=O)CSc1nnc(COc2ccc(C(C)C)cc2)n1C,13.2% (inactive)
2,COc1ccccc1-n1c(SCC(=O)Nc2ccc(Cl)cc2)nc(O)c(Cc2ccccc2)c1=O,4.83% (inactive)
3,Cc1ccc(C)c(NC(=S)NNC(=S)Nc2ccc(C(C)C)cc2)c1,-96.6% (active)
4,COc1ccc(N)cc1NC(=O)CN1CCOCC1,1.24% (inactive)
5,O=C(COc1ccc2c3c(c(=O)oc2c1)CCCC3)NCC(O)c1ccccc1 (centres undefined),10.4% (inactive)
6,COc1ccc(Cn2nnc3c(=O)[nH]c(C4CCN(C(=O)c5ccccc5Cl)CC4)nc32)cc1,-29.8% (inactive)
7,Cc1cc(Br)ccc1NC(=O)c1sc2ncn(CC(=O)N3CCN(c4ccccn4)CC3)c(=O)c2c1C,-4.47% (inactive)
8,CCOCCCN(C)C1CCN(C(=O)c2oc3ccccc3c2NC(=O)Cc2cccc([N+](=O)[O-])c2)CC1,-104% (active)
9,O=C1CC[C@H](O)CCN1[C@H](CSc1ccc(Br)cc1)Cc1ccccc1,8.81% (inactive)
10,CC12C(=O)N(c3ccccc3)C(=O)C1C(c1ccccc1)N1CCCN12 (centres undefined),2.73% (inactive)
11,COc1cc2nnn(-c3ccncc3)c2cc1OC,-4.09% (inactive)
12,COc1ccc(CN2CN(C(C)C)CSC2=S)cc1,-82.5% (active)
13,CSc1ncnc2c1ncn2CCCNCC(C)c1ccccc1 (centres undefined),6.46% (inactive)
14,CC1(C)OC(=O)C2=C(CC(c3ccccc3)OC2CCc2ccccc2)O1 (centres undefined),-4.16% (inactive)
15,O=C(Nc1ccncc1)Nc1ccc(F)cc1,20.7% (inactive)
16,CCCCN(C(C)=O)c1ccc2c(c1)C1CC2CCN1Cc1ccccc1 (centres undefined),0.966% (inactive)
17,Cc1ccnc(SC2CC(=O)N(c3ccccc3)C2=O)n1 (centres undefined),1.28% (inactive)
18,CCOC(=O)CC1C(=O)NCCN1C(=O)COc1ccc(Br)cc1C (centres undefined),3.78% (inactive)
19,Cc1cccc(N(CC(=O)N2CCCC2)S(C)(=O)=O)c1C,-8.33% (inactive)
20,COC(=O)[C@H]1C[C@H](OC(=O)NCc2ccccc2)[C@@]2(O)CN(S(=O)(=O)c3ccc(C)cc3)CC2[C@H]1C(=O)OC (some centres undefined),2.28% (inactive)
21,CCn1c(CNC(=O)c2ccccc2)nnc1SCC(=O)N1CCN(c2ccccc2)CC1,-7.37% (inactive)
22,Cc1ccc(C(c2nnnn2CS(=O)(=O)c2ccc(C)cc2)N2CCC(C(N)=O)CC2)cc1 (centres undefined),1.37% (inactive)
23,CCc1ccc(NC(=O)CN2CCC(C(=O)c3ccc(OC)cc3)CC2)cc1,-75.5% (active)

row,SMILES,activity change
1,Cc1nc2nc[nH]n2c(=O)c1NC(=O)c1cccc(OCC(C)C)c1,-182% (active)
2,CCCc1nn2c(=O)cc(CSCC(=O)Nc3cccc(C)c3)nc2s1,-91.5% (active)
3,CCOc1ccc(NS(=O)(=O)c2ccc(C(=O)NCC3CCCO3)cc2)cc1 (centres undefined),3.29% (inactive)
4,CCOC(=O)c1[nH]ncc1CN1CCCC(C(=O)c2ccc(OC)cc2C)C1 (centres undefined),-6.21% (inactive)
5,COc1ccc(C(CNC(=O)c2ccc(OCc3cscn3)cc2)N2CCCC2)cc1 (centres undefined),-4.07% (inactive)
6,Cc1ccc(NC(=O)c2ccc(Oc3ncccn3)cc2)cc1,10.8% (inactive)
7,Cc1ccc(/C=C/C(=O)Nc2cc(S(=O)(=O)N3CCCCCC3)ccc2OCC(F)(F)F)o1,-83.4% (active)
8,Cc1nn(-c2ncccn2)c2c1C(=O)CC(C)(C)C2Br (centres undefined),-151% (active)
9,C[C@@H]1CN([C@@H](C)CO)S(=O)(=O)c2ccc(C#Cc3cccc(F)c3)cc2O[C@H]1CN(C)S(=O)(=O)c1cn(C)cn1,7.52% (inactive)
10,CCOC(=O)Cn1c(=O)n(Cc2ccc(OC)cc2)c(=O)c2cccnc21,-6.36% (inactive)
11,CNC(=O)/C(=C\C=C\c1ccccc1)NC(=O)c1ccc([N+](=O)[O-])cc1,-78.9% (active)
12,O=C(NCc1nnnn1-c1ccc(Cl)cc1)c1ccc([N+](=O)[O-])o1,-3.24% (inactive)
13,CC[C@]1(C(=O)OC)[C@H]2C(=O)N(Cc3ccccc3)C(=O)[C@H]2[C@H]2CN=C(SCc3ccccc3)N21,14.7% (inactive)
14,CSC1=NN(c2ccccc2)CN(c2ccccc2)N1C,-1.49% (inactive)
15,Cc1ccc(S(=O)(=O)N2CCOCC2)cc1NC(=O)CSc1nnc(N)s1,1.46% (inactive)
16,OCC1OC(n2cnc3c(N4CCCC4)ncnc32)C(O)C1O (centres undefined),3.35% (inactive)
17,COc1ccc(NC(=O)CN2C(=O)CSC2=O)cc1,5.91% (inactive)
18,CCC(=O)c1ccc(OCC(O)CN2CCN(c3cccc(C(F)(F)F)c3)CC2)cc1 (centres undefined),-77.4% (active)
19,COc1ccccc1C(=O)NCc1nnc(SC(C)C(=O)Nc2nccs2)n1C (centres undefined),-5.02% (inactive)
20,COCC(=O)N(C)C[C@H]1Oc2cc(Br)ccc2S(=O)(=O)N([C@H](C)CO)C[C@H]1C,-6.83% (inactive)
21,Cc1ccccc1-c1ccc2c(c1)O[C@@H](CN(C)Cc1ccc(C(=O)O)cc1)[C@@H](C)CN([C@H](C)CO)S2(=O)=O,16.7% (inactive)
22,Cc1noc(C)c1NC(=O)N(C)C[C@@H]1Oc2cc(Br)ccc2S(=O)(=O)N([C@@H](C)CO)C[C@H]1C,-17.2% (inactive)
23,CC(C)(C)C(=O)CN1C2=NCCN2c2ccccc21,7.56% (inactive)

row,SMILES,activity change
1,O=C1c2ccccc2C(=O)N1CCCCCCN1C(=O)c2ccccc2C1=O,6.18% (inactive)
2,COc1cc2ccc(C(C)=O)c(O)c2cc1OC,5.97% (inactive)
3,COc1cc(C2C(C(=O)Nc3ccccc3OC)=C(C)Nc3ncnn32)ccc1O (centres undefined),-70.3% (active)
4,Cc1ccc(C(=O)N2CCCc3ccccc32)c(Cl)c1,1.37% (inactive)
5,COC(=O)c1ccc(N2CCOCC2)c(NC(=O)c2ccc(Br)o2)c1,-2.48% (inactive)
6,CC1=C(N2CCN(c3ncccn3)CC2)CCC1=O,-6.3% (inactive)
7,CSCCC(NC(=O)COc1ccccc1)C(=O)OCCOc1ccc(F)cc1 (centres undefined),-11.8% (inactive)
8,O=C(NCCN1CCOCC1)c1ccc2c(c1)N(Cc1cccc(Cl)c1)C(=O)c1ccccc1S2(=O)=O,17.1% (inactive)
9,CN1OC[C@@H]2CN(S(=O)(=O)c3cccc(C(F)(F)F)c3)[C@H](c3ccc(-c4cc5ccccc5o4)cc3)C[C@@H]21,-6.35% (inactive)
10,CN1CCN(CCNC(=O)Nc2ccc([N+](=O)[O-])cc2)CC1,4.38% (inactive)
11,CN(CC#CCC(c1ccccc1)c1ccccc1)C(C)(C)C,-77% (active)
12,Cc1cc(=O)oc2cc(NC(=O)C(C)Oc3ccccc3)ccc12 (centres undefined),16.9% (inactive)
13,CC(C)Oc1ccc(CN2CCC(n3nccc3NC(=O)c3cccnc3)CC2)cc1,-80.6% (active)
14,Cn1c(SCC(=O)N2CCOCC2)nnc1-c1ccc(NC(=O)c2ccccc2F)cc1,7.57% (inactive)
15,Cc1ccc(NC(=O)c2ccco2)cc1,4.6% (inactive)
16,Cc1ccc2sc(N(CCN(C)C)C(=O)/C=C/c3cccs3)nc2c1C,-90.5% (active)
17,COC(=O)c1ccc(/C=N/NC(=O)C(=O)N2CCCCCC2)cc1,2.79% (inactive)
18,COc1ccccc1C(c1nnnn1C(C)(C)C)N1CCN(Cc2ccccc2)CC1 (centres undefined),5% (inactive)
19,Cc1ccccc1NC(=O)Cc1nc(COC(=O)CNC(=O)c2ccc(Cl)cc2Cl)cs1,-9.74% (inactive)
20,CC(C)Oc1ccc(CCc2n[nH]c(=S)n2Cc2ccccc2)cc1,3.01% (inactive)
